The values that follow come from ChEMBL document CHEMBL1157539, “Thousands of chemical starting points for antimalarial lead identification” (Nature, 2010).

Holding throughout (type): functional
Assay [1] concerns Plasmodium falciparum. Briefly: GSK_TCMDC: Inhibition of Plasmodium falciparum 3D7 in whole red blood cells, using parasite LDH activity as an index of growth. Test compounds present at 2uM.
Assay [2] deals with Plasmodium falciparum. Nature of the assay: GSK_TCMDC: Inhibition of Plasmodium falciparum Dd2 in whole red blood cells, using parasite LDH activity as an index of growth. Test compounds present at 2uM.
In a further assay the test system is HepG2. Nature of the assay: GSK_TCMDC: Percent inhibition of human HepG2 cell line. Test compounds present at 10uM.

The term Inhibition denotes how much of the control response was suppressed. Low readings indicate a response near the control, high ones a response far below the control. For the compound `CCN(CCCN1CCCCC1)c1nc(C)cc(Nc2ccc(Cl)cc2)n1`, the Inhibition came out at 98% in the assay with Plasmodium falciparum [1], 92% in the assay on Plasmodium falciparum [2] and 30% with HepG2.

With `Cc1ccc(CN2CCN(Cc3cccc(NC(=O)c4cccs4)c3)CC2)cc1C.O=C(O)C(F)(F)F`, the Inhibition with Plasmodium falciparum [1] is listed as 96%; in the assay on Plasmodium falciparum [2], 68%; with HepG2, 41%.

In the case of `O=C(Nc1cccc(CN2CCCN(Cc3cccnc3)CC2)c1)c1cc2ccccc2s1.O=C(O)C(F)(F)F`, the Inhibition in the assay on Plasmodium falciparum [1] turned out to be 92%; in the assay on Plasmodium falciparum [2], 28%; in the assay with HepG2, 15%.

As for `CCOc1ccc(Nc2cc(C)nc(Nc3ccc(OCC)cc3)n2)cc1`, the Inhibition is 100% in the assay with Plasmodium falciparum [1], 49% in the assay with Plasmodium falciparum [2] and 3% in the assay with HepG2.

`CCn1c(-c2nonc2N)nc2c(-c3cccc(NC(=O)Nc4ccccc4Cl)c3)ncc(OCCCN)c21.O=C(O)C(F)(F)F`: the Inhibition is recorded as 99% with Plasmodium falciparum [1], 74% in the assay on Plasmodium falciparum [2] and 2% in the assay with HepG2.

On to `O=C(NCC1CCN(Cc2ccc3c(c2)OCCO3)C1)c1cc(-c2ccccc2F)cs1.O=C(O)C(F)(F)F` (stereo not drawn), for which the results for the Inhibition in the assay with Plasmodium falciparum [1], with Plasmodium falciparum [2] and in the assay with HepG2 were 95%, 0% and 18%, respectively.

As to `CCC(=O)N(c1ccccc1)C1CCN(CCCC(NC(=O)Nc2cc(C(F)(F)F)cc(C(F)(F)F)c2)c2ccc(Cl)c(Cl)c2)CC1` (stereo not drawn), the Inhibition in the assay with Plasmodium falciparum [1] is 99%; with Plasmodium falciparum [2] it was 18%; in the assay on HepG2, 29%.

Take `CCC(C)OC(=O)C1=C(C)NC2=C(C(=O)CC(c3ccc(OC)c(OC)c3)C2)C1c1ccc(O)cc1` (stereo not drawn): the Inhibition with Plasmodium falciparum [1] is on record as 100%; in the assay with Plasmodium falciparum [2] it was 97%; with HepG2, 3%.

`CCCOc1ccc(-c2nonc2NC(=O)c2cccc(OC)c2)cc1OCCC`: the Inhibition with Plasmodium falciparum [1] was found to be 94%; with Plasmodium falciparum [2] it was 100%; with HepG2, 18%.

In the case of `Cc1cc(NC(=O)Nc2ccc(Oc3ccccc3)cc2)c2ccccc2n1`, the figures for the Inhibition with Plasmodium falciparum [1], with Plasmodium falciparum [2] and with HepG2 were 91%, 28% and 2%, respectively.

As for `CCCCN(CCCC)/C(=N/C(=N)Nc1ccc(Cl)cc1)NCCCCCCN/C(=N\C(=N)Nc1ccc(Cl)cc1)N(CCCC)CCCC`, the results for the Inhibition in the assay with Plasmodium falciparum [1], in the assay on Plasmodium falciparum [2] and in the assay on HepG2 were 81%, 72% and 0%, respectively.

As to `N#Cc1ccc(N(CCOc2ccc(Cl)c(F)c2)Cc2ccccc2C(F)(F)F)cc1C(F)(F)F`, the Inhibition in the assay on Plasmodium falciparum [1] turned out to be 100%; in the assay on Plasmodium falciparum [2], 43%; in the assay with HepG2 it was 17%.

On to `COc1ccc2c(NN=CC=Cc3ccccc3)ccnc2c1`, for which the Inhibition is 100% in the assay with Plasmodium falciparum [1], 100% with Plasmodium falciparum [2] and 9% with HepG2.

For `O=C(/C=C/c1ccc(Cl)c(Cl)c1)NCCCCCN1CCC(CCNC(=O)/C=C/c2ccc(Cl)c(Cl)c2)CC1`, the Inhibition in the assay with Plasmodium falciparum [1] is 100%; with Plasmodium falciparum [2], 56%; with HepG2, 68%.

Turning to `CS(=O)(=O)Nc1cccc(-c2cnc3[nH]cc(-c4ccc(CCC(=O)O)cc4)c3c2)c1`, the Inhibition in the assay on Plasmodium falciparum [1] is recorded as 98%; with Plasmodium falciparum [2] it was 78%; in the assay with HepG2, 7%.

For `O=C1Nc2cccc3c2C1(CCCCN1CCC(c2c(-c4ccc(F)cc4)[nH]c4ccccc24)CC1)CCC3` (stereo not drawn), the Inhibition in the assay on Plasmodium falciparum [1] was found to be 91%; with Plasmodium falciparum [2] it was 28%; in the assay on HepG2, 25%.

`CC(C)(C)NCCN(Cc1ccc(-c2ccc(C(F)(F)F)cc2)cc1)C(=O)Cn1c(SCc2ccc(F)cc2)nc(=O)c2c1CCC2.O=C(O)C(O)C(O)C(=O)O`: the figures for the Inhibition in the assay on Plasmodium falciparum [1], with Plasmodium falciparum [2] and in the assay on HepG2 were 97%, 84% and 64%, respectively.

Consider `COc1ccc(C=Cc2ccc(-c3c(C)[nH]c(C)c(Cl)c3=O)cc2)cc1OC`, for which the Inhibition with Plasmodium falciparum [1] amounted to 97%; with Plasmodium falciparum [2] it was 96%; with HepG2, 12%.

Consider `Cc1cc(C(=O)NCc2ccc(-c3c(C)noc3C)cc2)n(-c2ccc(Cl)cc2)n1`, for which the Inhibition stood at 100% with Plasmodium falciparum [1], 98% in the assay on Plasmodium falciparum [2] and 0% with HepG2.

On to `CC(=O)c1cccc(NC(=O)C2c3ccccc3C(=O)N(CC(C)C)C2c2cccs2)c1` (stereo not drawn), for which the Inhibition in the assay on Plasmodium falciparum [1] came to 100%; with Plasmodium falciparum [2], 100%; in the assay on HepG2, 11%.

Consider `CCOc1ccc(-c2noc(-c3c[nH]c4ccccc4c3=O)n2)cc1`, for which the Inhibition is given as 99% in the assay on Plasmodium falciparum [1], 93% with Plasmodium falciparum [2] and 0% with HepG2.

In the case of `O=C(O)C(F)(F)F.c1cc(CN2CCN(CCN3CCOCC3)CC2)cc(-c2cccc(-c3nc4ccccc4[nH]3)c2)c1`, the results for the Inhibition with Plasmodium falciparum [1], in the assay on Plasmodium falciparum [2] and in the assay on HepG2 were 100%, 100% and 29%, respectively.

In the case of `COc1c(O)cc2oc(-c3ccc(O)cc3)cc(=O)c2c1O` [HISPIDULIN], the Inhibition with Plasmodium falciparum [1] turned out to be 96%; in the assay on Plasmodium falciparum [2], 0%; with HepG2 it was 6%.

In the case of `Clc1ccc2c(NCc3ccccc3)ccnc2c1`, the Inhibition in the assay on Plasmodium falciparum [1] stood at 100%; in the assay on Plasmodium falciparum [2] it was 100%; in the assay with HepG2, 40%.

Consider `Cn1c(NC(=O)c2ccc(CNC(=O)c3ccc(O)c(-c4ccc(Cl)c(Cl)c4)c3)cc2)nc2ccccc21`, for which the figures for the Inhibition in the assay with Plasmodium falciparum [1], with Plasmodium falciparum [2] and in the assay with HepG2 were 94%, 74% and 20%, respectively.

Consider `CN1CCN(Cc2cc3cc(NC(=O)/C=C/c4cccc(Cl)c4)ccc3s2)CC1.Cl`, for which the Inhibition in the assay with Plasmodium falciparum [1] amounted to 100%; in the assay on Plasmodium falciparum [2], 72%; in the assay with HepG2, 54%.

In the case of `CC(C)(C)c1ccc(CN2CCC(NC(=O)c3ccc(-c4cccc(F)c4)s3)CC2)cc1.O=C(O)C(F)(F)F`, the values for the Inhibition with Plasmodium falciparum [1], with Plasmodium falciparum [2] and with HepG2 were 92%, 24% and 35%, respectively.

Consider `CC(=O)Nc1ccc(CN2Cc3ccc(NC(=O)Nc4ccc(Oc5ccccc5)cc4)cc3C2)s1`, for which the Inhibition in the assay on Plasmodium falciparum [1] came to 91%; with Plasmodium falciparum [2], 25%; in the assay on HepG2 it was 9%.

Take `O=C(/C=C/c1ccccc1Cl)NC1CCC(CN2CCC(c3c[nH]c4ccncc34)CC2)CC1` (stereo not drawn): the Inhibition stood at 100% in the assay with Plasmodium falciparum [1], 100% in the assay on Plasmodium falciparum [2] and 19% in the assay on HepG2.

For `Cc1cc(OCCCNC(=N)c2ccc3ccccc3c2)c(C(C)C)cc1Cl.Cc1ccc(S(=O)(=O)O)cc1`, the Inhibition in the assay on Plasmodium falciparum [1] amounted to 95%; in the assay with Plasmodium falciparum [2], 10%; in the assay with HepG2, 89%.

On to `COc1ccccc1CCN(C)CCN1CCC(NC(=O)c2ccc(-c3ccc(C(F)(F)F)cc3)cc2)CC1`, for which the Inhibition in the assay on Plasmodium falciparum [1] was found to be 92%; in the assay on Plasmodium falciparum [2], 15%; in the assay on HepG2 it was 46%.
